Most compounds without a hit are left out; they make up all but 6.6% or so of the library.
GRIN3A LBD mod: modulates the human NR3A ligand-binding domain. Tm shift relative to glycine control, % at 25 µM. NR3A LBD differential scanning fluorimetry, Tm shift; 0% = protein alone, 100% = glycine-bound protein. hit rate 2.5% among 340,000;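 active means melting temperature shift of at least 10% of the positive control shift, at one fixed dose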
CSC inhib: cancer stem cell inhibition; cancer stem cell-like cells viability, luminescence; inhibition, % at 7.5 µM; hit rate 1.1% among 300,000; AID 2717; in the data active means inhibition above about 75%; tested in HMLE shEcad cells
Beta apoptosis: blocks beta cell apoptosis; INS-1E cytokine-induced death, ATP luminescence, 48 h; percent of positive-control rescue, neutral wells zero; protection from apoptosis, % (test concentration not listed); hit rate 0.8% among 300,000;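 active means Every replicate reaches about 75%, or at least half do and their mean reaches it too, limit read from the data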;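 further: 0% = cytokine-treated negative control wells and 100% = positive control rescue; higher means more ATP so stronger rescue from cytokine killing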
MPTP block: permeability transition pore inhibition. isolated mouse mitochondria, Ca2+ swelling absorbance, 30 min. hit rate 1.4% among 360,000. AID 602449. inhibition, % at 10 µM;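 active means inhibition of 50% or more, scaled per plate between neutral and stimulator controls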;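 further: 0% = DMSO wells given calcium and 100% = 1 mM EGTA wells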
Mdm2 MdmX PPI: inhibitors of human Mdm2/MdmX interaction; O15151+Q00987; SaOS-2 split-luciferase Mdm2/MdmX complementation, luminescence; inhibition, % at 8 µM; hit rate 3% among 330,000;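 active means inhibition of at least 50% at 8 µM in the primary screen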
Target sequence (O15151 whole entry, looked up): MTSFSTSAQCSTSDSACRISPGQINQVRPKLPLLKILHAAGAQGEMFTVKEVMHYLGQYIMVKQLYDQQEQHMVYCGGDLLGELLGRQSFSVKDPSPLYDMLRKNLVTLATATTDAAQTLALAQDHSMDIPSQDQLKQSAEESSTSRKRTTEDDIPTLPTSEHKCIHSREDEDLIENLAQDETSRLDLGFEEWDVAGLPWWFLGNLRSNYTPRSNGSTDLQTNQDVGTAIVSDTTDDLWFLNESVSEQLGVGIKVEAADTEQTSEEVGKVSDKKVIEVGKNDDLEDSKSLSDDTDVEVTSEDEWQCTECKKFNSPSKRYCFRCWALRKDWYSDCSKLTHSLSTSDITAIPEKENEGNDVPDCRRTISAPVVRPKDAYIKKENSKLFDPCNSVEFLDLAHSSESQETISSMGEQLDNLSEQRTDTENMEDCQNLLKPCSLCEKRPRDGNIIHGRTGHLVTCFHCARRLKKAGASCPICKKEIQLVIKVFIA
Target sequence (Q00987 whole entry, looked up): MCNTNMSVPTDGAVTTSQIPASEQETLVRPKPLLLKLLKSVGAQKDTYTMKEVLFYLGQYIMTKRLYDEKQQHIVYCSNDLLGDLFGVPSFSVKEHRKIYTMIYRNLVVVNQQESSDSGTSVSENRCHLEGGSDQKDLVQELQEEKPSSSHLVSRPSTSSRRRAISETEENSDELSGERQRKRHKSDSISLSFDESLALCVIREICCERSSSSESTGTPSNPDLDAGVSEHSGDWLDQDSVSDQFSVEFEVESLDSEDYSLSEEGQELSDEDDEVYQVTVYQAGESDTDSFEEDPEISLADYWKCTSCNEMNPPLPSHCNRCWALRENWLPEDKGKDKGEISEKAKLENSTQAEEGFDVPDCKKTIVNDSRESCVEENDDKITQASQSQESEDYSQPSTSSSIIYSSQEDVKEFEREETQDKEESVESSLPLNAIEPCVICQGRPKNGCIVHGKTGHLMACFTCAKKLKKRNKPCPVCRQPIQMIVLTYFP
Gli-Sufu antag: blocks Gli-Sufu signaling in a luciferase reporter. AID 588413. Sufu-KO-LIGHT fibroblasts, Gli luciferase reporter luminescence. hit rate 0.74% among 340,000. inhibition, % at 5 µM;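 active means inhibition above about 55%, limit read from the data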;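 further: 0% = DMSO-treated cells and 100% = wells with medium but no cells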
Mdm2 MdmX conf: human Mdm2/MdmX binding inhibition, confirmed. shares compounds with Mdm2 MdmX PPI. luminescent assay. inhibition, % at 8 µM. hit rate 55% among 10,000; in the data active means inhibition above about 40%
Full FLuc ctr: counter-screen for Mdm2/MdmX inhibitors: full-length luciferase. inhibition, % at 8 µM. SaOS-2 full-length luciferase counterscreen, luminescence. hit rate 77% among 6,200. AID 504607. shares compounds with Mdm2 MdmX PPI;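 active means mean inhibition at 8 µM reaching about 37%, which flags the compound as non-specific, limit read from the data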;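 further: p53-null SaOS-2 cells with luciferase driven by a doxycycline-inducible promoter; compound on cells about two nights before reading with doxycycline added after day one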
Starred values were filed as active, the others as inactive; nt = no result shown.

SMILES | GRIN3A LBD mod | CSC inhib | Beta apoptosis | MPTP block | Mdm2 MdmX PPI | Gli-Sufu antag | Mdm2 MdmX conf | Full FLuc ctr
Cn1nnnc1N=N/C(=N/Nc1ccccc1)c1ccccc1 | -1 | 70 | 126* | 4 | 86* | -1 | 85* | 49*
O=C(COC(=O)c1ccc2ncsc2c1)Nc1cccc(Cl)c1 | -2 | nt | -1 | 0 | 5 | -9 | nt | nt
CC(=O)N1N=C(c2ccccc2)CC1c1cn(Cc2ccccc2)c2ccccc12 (centres undefined) | 2 | 52 | 9 | 1 | 59* | 7 | 51* | 47*
NC(=O)c1nc[nH]c1C(=O)Nc1cccc(NC(=O)c2cccc(C(F)(F)F)c2)c1 | -7 | -11 | 3 | 0 | -1 | 7 | nt | nt
COc1cccc(CN(C)C(=O)CCN(c2ccccc2)S(=O)(=O)c2ccc(C)cc2)c1OC | 1 | -7 | nt | 2 | 19 | 21 | nt | nt
O=C(C[C@@H]1C/C=C\C[C@H](Cc2ccc(F)cc2)C(=O)OC[C@@H](Cc2c[nH]c3ccccc23)NC1=O)NCCO | -4 | nt | -10 | 0 | -3 | 5 | nt | nt
Cc1c(C(=O)NCC2CCCO2)oc2c(Cl)cccc12 (centres undefined) | 2 | -15 | -2 | -1 | 8 | 5 | nt | nt
COc1cc(CNC(C)c2ccccc2)cc(Br)c1OCc1ccc(F)cc1 (centres undefined) | -1 | 56 | 113* | 12 | 60* | 31 | 63* | 75*
O=C(Nc1ccc(Cl)cc1)c1nc[nH]c1C(=O)NCCCNC(=O)c1[nH]cnc1C(=O)Nc1ccc(Cl)cc1 | nt | nt | 37 | nt | 97* | nt | -5 | nt
CCCN(CCC)CCCNC(=O)c1cn(CC)c2ccc(S(=O)(=O)N3CCc4ccccc4C3)cc2c1=O | 1 | 1 | 4 | -1 | 75* | 39 | 36 | 63*
COCCn1c(SC(C)C(=O)Nc2ncc(Cl)cc2Cl)nc2ccccc21 (centres undefined) | -2 | 22 | -1 | 0 | 67* | -1 | 50* | 58*
Brc1ccc2ncnc(NCc3ccco3)c2c1 | -4 | 3 | 3 | 43 | 57* | 11 | 22 | nt
Cn1nc(-c2ccc(Cl)cc2)nc2c(=O)n(C)c(=O)nc1-2 | nt | 119* | 99* | nt | 83* | nt | 80* | 20
COc1cc2c(cc1OC)C1CCc3cc4c(cc3C1N=C2)OCO4 (centres undefined) | nt | nt | nt | 1 | nt | nt | nt | nt
COc1cc(CNCCN2CCOCC2)ccc1OCc1ccc(Cl)cc1Cl | 0 | nt | 16 | 7 | 53* | -2 | 20 | nt
Cc1cccc2nc3c(nc12)CCCC3 | -11 | nt | nt | 0 | 15 | -2 | nt | nt
CC(C)CNC(=O)COC(=O)c1c2c(nc3ccccc13)/C(=C\c1cccs1)CC2 | 5 | nt | nt | 0 | nt | 30 | nt | nt
CCN1C(=O)N[C@H](c2ccccc2)C(C(C)=O)=C1C | 2 | -7 | -4 | 0 | 24 | -8 | nt | nt
C[C@@H](C(=O)NC1CCN(Cc2ccccc2)CC1)N1C(=O)N2CCc3c([nH]c4ccccc34)[C@@]2(C)C1=O | 0 | -3 | 8 | -2 | 11 | 4 | nt | nt
Cc1ccc(C(=O)O/N=C(\N)c2ccc(C(F)(F)F)cn2)cc1 | 1 | nt | nt | 4 | 57* | 4 | -16 | nt
COCCN1CCN(c2cc(-c3ccccc3)nc3cc(-c4cccc(F)c4)nn23)CC1 | -1 | 22 | 68 | 2 | 51* | 6 | 23 | nt
O=C(Nc1ccc(-c2nc3cc(NC(=O)c4cccs4)ccc3o2)cc1)c1cccs1 | 57* | 10 | 26 | 0 | 60* | -1 | 23 | nt
CCc1nnc(NC(=O)CSc2nnc3c(C)cc4c(C)ccc(C)c4n23)s1 | -1 | 64 | 4 | -2 | 60* | 2 | 65* | 58*
O=C(C1=C[C@H](c2coc3ccccc3c2=O)C[C@H](OCCCCO)O1)N1CCN(Cc2ccc3c(c2)OCO3)CC1 | -1 | -10 | 6 | -3 | 0 | 10 | nt | nt
CC(NC(=O)c1ccc(CS(C)(=O)=O)cc1)c1ccc(-c2ccccc2)cc1 (centres undefined) | 2 | -4 | -2 | -4 | 52* | 8 | -2 | nt
SMILES | GRIN3A LBD mod | CSC inhib | Beta apoptosis | MPTP block | Mdm2 MdmX PPI | Gli-Sufu antag | Mdm2 MdmX conf | Full FLuc ctr
O=C1Nc2ccc(Br)cc2C12NNc1ccccc1O2 (centres undefined) | 25* | 83* | -2 | 4 | 76* | 2 | 23 | nt
O=C(Nc1nc(-c2ccccn2)cs1)C1COc2ccccc2O1 (centres undefined) | -1 | 38 | -1 | -1 | 65* | -9 | 71* | 56*
CC(=O)C1=C(C)NC(SCC(=O)c2ccc(F)cc2)=C(C#N)C1c1ccco1 (centres undefined) | -4 | -6 | -4 | 3 | 35 | 10 | nt | nt
CC1(C)Cc2c(c(N3CCOCC3)nc3sc4c(NCc5ccccc5)nnnc4c23)CS1 | 2 | 8 | 8 | 4 | 94* | 9 | 6 | nt
O=C(Nc1ccc(C(O)c2ccccc2)cc1)[C@H]1C[C@H](O)[C@@H](CO)O1 (some centres undefined) | nt | nt | nt | 0 | nt | nt | nt | nt
OC[C@@H]1CN(Cc2ccco2)C[C@H](n2cnc3c(N4CCOCC4)ncnc32)O1 | nt | nt | nt | 2 | nt | nt | nt | nt
CCOc1ccc(N(CC(=O)N2CCOCC2)S(=O)(=O)c2ccc(SC)cc2)cc1 | 2 | -3 | -3 | 0 | 2 | -4 | nt | nt
CCOC(=O)N1CCc2c(sc(NC(=O)c3ccc(Cl)s3)c2C(N)=O)C1 | nt | 86* | nt | nt | 55* | nt | 21 | nt
COC(=O)c1cn(NC(=O)c2cc([N+](=O)[O-])ccc2F)c(=O)c2ccccc12 | -1 | 42 | -21 | -1 | 83* | 24 | 76* | 54*
CC1CCCCN1S(=O)(=O)c1ccc(S(=O)(=O)N2CCN(c3ccccc3)CC2)cc1 (centres undefined) | 1 | 3 | -1 | 5 | 57* | 6 | -11 | nt
COc1ccc(-c2c[n+]3c(n2-c2ccc(C)cc2)CCCCC3)cc1 | -1 | 16 | 127* | 5 | 62* | 79* | 40* | 49*
COc1cccc(CCOC(=O)c2c(-c3ccsc3)oc3c2C(OC(C)=O)CCC3)c1 (centres undefined) | nt | nt | nt | 0 | nt | nt | nt | nt
O=C(Nc1nncs1)c1cccc(S(=O)(=O)N2CCCC2)c1 | -1 | 2 | -2 | 0 | -24 | 3 | nt | nt
CCOC(=O)c1sc2nc(CSc3ccccc3)nc(N3CCCN(C)CC3)c2c1C | -1 | 31 | 12 | 33 | 74* | 45 | 43* | 63*
c1ccc(-c2noc(-c3ccc4c(c3)OCO4)n2)nc1 | -1 | 95* | 74 | 0 | 83* | 50 | 86* | 29

Screening results: PubChem BioAssay, several laboratories
